Data: paper PMC5540273 (PLoS ONE, 2017)

Experiments:
Details in all cases: concentration: 1 μM, replicates: in singlicate; n = 1
FGFR4 = tested on: FGFR4
FGR = tested on: FGR
FLT1 = tested on: FLT1
FLT3-autoinhibited = tested on: FLT3-autoinhibited
FLT3 = tested on: FLT3
FLT4 = tested on: FLT4
FRK = tested on: FRK
FYN = tested on: FYN
GAK = tested on: GAK
GCN2(Kin.Dom.2,S808G) = tested on: T1, GCN2(Kin.Dom.2,S808G)
T1 construct: gene EIF2AK4
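Further: KINOMEscan kinase panel screen.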

SMILES | %Inh (FGFR4) [%] | %Inh (FGR) [%] | %Inh (FLT1) [%] | %Inh (FLT3-autoinhibited) [%] | %Inh (FLT3) [%] | %Inh (FLT4) [%] | %Inh (FRK) [%] | %Inh (FYN) [%] | %Inh (GAK) [%] | %Inh (GCN2(Kin.Dom.2,S808G)) [%]
C[C@@H]1CCN(C(=O)CO)C[C@@H]1N(C)c1ncnc2[nH]ccc12 | 0 | 0 | 0 | 0 | 0 | 0 | 3 | 0 | 0 | 7
FC(F)(F)c1cc(Nc2nccc(-c3c(-c4ccc(Cl)cc4)nn4ncccc34)n2)ccc1Cl [GW829351] | 0 | 0 | 0 | 0 | 0 | 0 | 0 | 0 | 0 | 0
CCc1nc(-c2cccc(C)c2)c(-c2ccnc(NC(=O)c3ccccc3)c2)s1 | 0 | 35 | 0 | 1 | 0 | 8 | 0 | 0 | 33 | 0
COc1ccc(NC(=O)Nc2ccc(C)c(-c3ccc(C(=O)Nc4ccncc4)cc3)c2)cc1 [GSK1398475] | 5 | 27 | 26 | 0 | 85 | 15 | 23 | 41 | 0 | 0
CSc1nn2c(=O)cc(N3CCOCC3)nc2n1Cc1cccc(Cl)c1Cl [GSK2347225] | 15 | 30 | 24 | 0 | 0 | 0 | 11 | 17 | 9 | 1
Cl.Cn1ccc(-c2cccc(Nc3ccnc4cc(-c5nccs5)ccc34)c2)n1 [GW525701] | 0 | 53 | 0 | 0 | 0 | 7 | 0 | 3 | 19 | 0
Nc1nc(-c2ccc3c(N)n[nH]c3c2)cc(N2CCCCC2)n1 [GSK2228768] | 0 | 12 | 24 | 0 | 0 | 1 | 0 | 18 | 0 | 0
CCC(CC)(CC)n1cnc2c(N)ncnc21 [SKF-97620] | 4 | 4 | 4 | 19 | 11 | 0 | 23 | 7 | 3 | 0
Nc1nc(-c2ccccn2)c(-c2ccnc3ccccc23)s1 [GW548057] | 0 | 9 | 34 | 0 | 0 | 0 | 0 | 11 | 47 | 0
OCCOCCn1ccc2ncnc(Nc3ccc(Oc4cccc(Cl)c4)c(Cl)c3)c21 | 0 | 2 | 0 | 0 | 0 | 0 | 0 | 0 | 0 | 0
Fc1ccc(Nc2nccc(-c3c(-c4ccc(Cl)cc4)nn4ncccc34)n2)cc1F [GW829058] | 5 | 12 | 8 | 14 | 40 | 1 | 32 | 7 | 14 | 3
CS(=O)(=O)CCNCc1nc(-c2ccc3ncnc(Nc4ccc(OCc5cccc(F)c5)c(Cl)c4)c3c2)cs1.Cl [GW583340] | 0 | 11 | 10 | 0 | 0 | 0 | 0 | 35 | 19 | 0
CC(=O)Nc1n[nH]c2ncc(-c3ccccc3)cc12 [SB-548492] | 0 | 16 | 25 | 47 | 74 | 0 | 0 | 0 | 31 | 27
N#Cc1ccc(Oc2ccc(Nc3ncnc4cc[nH]c34)cc2Cl)cc1 | 27 | 22 | 8 | 15 | 10 | 0 | 23 | 20 | 17 | 10
O=C(Nc1ccccc1F)NC1CCN(c2ccnc(Nc3ccc(F)cc3)n2)C1 (centres unmarked) [GSK1379722] | 7 | 9 | 26 | 0 | 1 | 14 | 9 | 0 | 0 | 4
CNc1nccc(-c2c(-c3ccc(F)cc3)ncn2C2CCN(C)CC2)n1 [SB-222903] | 0 | 0 | 0 | 0 | 0 | 0 | 0 | 0 | 6 | 3
CS(=O)(=O)CCNCc1ccc(-c2ccc3ncnc(Nc4ccc(OCc5ccccc5)c(Cl)c4)c3c2)o1.Cl [GW574783] | 0 | 9 | 26 | 0 | 11 | 0 | 0 | 14 | 0 | 16
